# Assay results published in PubChem BioAssay (EPA / NIEHS).
# Inconclusive results are not listed. Calls of active or inactive are those of the source. Rule for the calls: active = hit-call score of the fitted dose curve at least 0.9, where 1 is the maximum; inconclusive = response in the unintended direction; inactive = score below 0.9. Where a SMILES comes first, the peptide text is derived from it. [ ]: non-standard residue; d: D form. The star is where a group is joined. Sta = CC(C)C[C@H](N)[C@@H](O)CC(=O)O; Isovaleryl = CC(C)CC(=O)*
# Tests used:
# [1] = molecular target: Cellular tumor antigen p53 (Homo sapiens) (UniProt P04637); assay: TOX21_p53_BLA_p2_ratio: Tox21 HCT-116 p53 Agonism Beta-lactamase Assay, Ratio, Phase 2 (AID 2283592)
# Sequence of Cellular tumor antigen p53 (Homo sapiens) (P04637 whole entry, looked up): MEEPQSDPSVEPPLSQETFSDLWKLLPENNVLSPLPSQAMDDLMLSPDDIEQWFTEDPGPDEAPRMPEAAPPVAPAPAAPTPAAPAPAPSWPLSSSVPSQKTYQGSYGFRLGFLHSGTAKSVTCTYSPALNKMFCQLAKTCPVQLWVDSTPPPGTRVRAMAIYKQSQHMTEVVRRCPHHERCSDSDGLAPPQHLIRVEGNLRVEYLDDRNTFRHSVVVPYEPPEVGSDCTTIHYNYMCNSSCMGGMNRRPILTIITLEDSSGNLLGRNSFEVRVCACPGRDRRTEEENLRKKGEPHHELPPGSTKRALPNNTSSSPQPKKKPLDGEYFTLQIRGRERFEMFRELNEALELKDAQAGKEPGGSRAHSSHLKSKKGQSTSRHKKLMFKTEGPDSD
# How it was run: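 Readout: blue/green (460/530 nm) FRET emission ratio after 2 h CCF4-AM loading at room temperature, excitation 405 nm. HCT116 p53 bla cells, 16 h compound exposure at 37C, 5% CO2; agonist direction fitted against DMSO baseline.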
# [2] = molecular target: Cellular tumor antigen p53 (Homo sapiens) (UniProt P04637); assay: TOX21_p53_BLA_p4_ratio: Tox21 HCT-116 p53 Agonism Beta-lactamase Assay, Ratio, Phase 4 (AID 2283601)
# How it was run: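 HCT116 cells carrying an inducible beta-lactamase reporter were plated at 4000 cells/well, rested 5 h, then exposed to compounds in DMSO (217-fold dilution) for 16 h at 37C. CCF4-AM substrate was loaded 2 h at room temperature; 460/530 nm emission ratio scored gain-of-signal versus DMSO.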
# [3] = TOX21_p53_BLA_p5_viability: Viability Assessment in the Tox21 HCT-116 p53 Agonism Beta-lactamase Assay, Phase 5 (AID 2283600)
# How it was run: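 ATP luminescence (CellTiter-Glo, 30 min, RT) served as the viability read-out, with loss of signal indicating cytotoxicity. Compounds in DMSO were pinned at a 217-fold dilution onto 4000 cells/well and incubated 16 h, 37C.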
# [4] = TOX21_p53_BLA_p3_viability: Viability Assessment in the Tox21 HCT-116 p53 Agonism Beta-lactamase Assay, Phase 3 (AID 2283593);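 note: cells exposed to compound for 16 h before reading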
# How it was run: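 HCT-116 cells (4000/well) rested 5 h at 37C, then got DMSO compounds by pin tool (217-fold dilution) for 16 h at 37C, 5% CO2. After the bla read, CellTiter-Glo was added and luminescence read at 30 min, room temperature.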
# [5] = molecular target: Cellular tumor antigen p53 (Homo sapiens) (UniProt P04637); assay: TOX21_p53_BLA_p3_ratio: Tox21 HCT-116 p53 Agonism Beta-lactamase Assay, Ratio, Phase 3 (AID 2283596)
# How it was run: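 Cells were seeded at 4000/well, rested 5 h at 37C, then dosed with DMSO compound solutions (217-fold dilution) for 16 h. CCF4-AM substrate was loaded for 2 h at room temperature, and the 460/530 nm emission ratio was fitted for gain of signal versus DMSO.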
# [6] = TOX21_p53_BLA_p4_viability: Viability Assessment in the Tox21 HCT-116 p53 Agonism Beta-lactamase Assay, Phase 4 (AID 2283597);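 note: hits lower the luminescence signal meaning cytotoxicity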
# How it was run: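 ATP content by CellTiter-Glo luminescence, 30 min RT, read after the beta-lactamase ratio step. Cells: HCT116, 4000/well, compound added after 5 h, exposure 16 h at 37C. Signal loss = reduced viability.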
# [7] = molecular target: Cellular tumor antigen p53 (Homo sapiens) (UniProt P04637); assay: TOX21_p53_BLA_p5_ratio: Tox21 HCT-116 p53 Agonism Beta-lactamase Assay, Ratio, Phase 5 (AID 2283599)
# How it was run: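 HCT-116 cells carrying a p53-inducible beta-lactamase reporter were seeded at 4000 cells/well and dosed after 5 h with compound in DMSO (217-fold dilution). After 16 h at 37C, CCF4-AM substrate was added for 2 h, and the 460/530 nm emission ratio was scored as gain-of-signal versus DMSO.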
# PGR (gene 5241) = PGR (gene 5241) (UniProt P06401); assay: TOX21_PR_BLA_Followup_Antagonist_ratio: Tox21 HEK293 Progesterone Receptor (PR) Antagonism Beta-lactamase Follow-Up Assay, Ratio (AID 2283934)
# Sequence of PGR (gene 5241) (P06401 whole entry, looked up, the tested form may be a part): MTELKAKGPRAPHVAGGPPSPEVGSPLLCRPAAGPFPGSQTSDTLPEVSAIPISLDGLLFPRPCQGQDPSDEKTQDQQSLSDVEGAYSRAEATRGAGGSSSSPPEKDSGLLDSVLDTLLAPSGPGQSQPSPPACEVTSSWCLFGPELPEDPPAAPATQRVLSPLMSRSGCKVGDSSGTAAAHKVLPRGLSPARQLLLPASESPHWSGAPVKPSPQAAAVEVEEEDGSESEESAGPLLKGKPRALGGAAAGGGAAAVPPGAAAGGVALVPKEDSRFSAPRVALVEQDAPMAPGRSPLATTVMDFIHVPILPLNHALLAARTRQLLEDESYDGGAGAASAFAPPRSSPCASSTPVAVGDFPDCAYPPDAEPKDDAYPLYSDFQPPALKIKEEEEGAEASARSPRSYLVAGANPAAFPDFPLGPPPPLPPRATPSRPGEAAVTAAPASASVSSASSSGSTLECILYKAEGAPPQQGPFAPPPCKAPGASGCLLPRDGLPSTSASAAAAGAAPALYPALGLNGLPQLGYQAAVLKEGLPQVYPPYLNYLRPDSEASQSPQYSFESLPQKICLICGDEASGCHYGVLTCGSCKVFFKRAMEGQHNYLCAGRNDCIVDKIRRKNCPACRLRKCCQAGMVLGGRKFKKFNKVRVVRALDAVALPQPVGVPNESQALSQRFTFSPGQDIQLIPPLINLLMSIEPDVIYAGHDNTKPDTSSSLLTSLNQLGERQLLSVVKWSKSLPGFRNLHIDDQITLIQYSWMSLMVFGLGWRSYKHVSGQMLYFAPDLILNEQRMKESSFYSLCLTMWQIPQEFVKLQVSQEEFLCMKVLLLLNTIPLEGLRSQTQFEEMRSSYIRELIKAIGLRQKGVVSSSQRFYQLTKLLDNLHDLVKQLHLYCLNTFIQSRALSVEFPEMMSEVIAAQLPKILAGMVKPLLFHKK
# How it was run: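 Read-out: blue/green beta-lactamase FRET ratio (cleaved ch2 over uncleaved ch1), fitted relative to DMSO baseline. Cells: PR-UAS-bla HEK293T, GAL4-UAS reporter, stimulated with 1 nM R5020 final; 16 hr compound exposure, 37C.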
# [8] = TOX21_PR_BLA_Followup_Agonist_viability: Viability Assessment in the Tox21 HEK293 Progesterone Receptor (PR) Agonism Beta-lactamase Follow-Up Assay (AID 2283935);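 note: signal loss means lower viability so actives are cytotoxic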
# How it was run: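 Luminescent ATP quantitation (CellTiter-Glo, 30 min, room temperature) in the same wells as the beta-lactamase read, on PR-UAS-bla HEK293T cells exposed to compound for 16 hr at 37C in 2% charcoal-stripped serum.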
# [9] = TOX21_PR_LUC_Followup_Antagonist_viability: Viability Assessment in the Tox21 HEK293 Progesterone Receptor (PR) Antagonism Luciferase Follow-Up Assay (AID 2283940)
# How it was run: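 Read-out: CellTiter-Glo ATP luminescence, loss of signal taken as reduced viability. Cells: HEK293-PR-A-luc, 3,000/well, 5 h settling, then 16 h compound exposure at 37C, 0% CO2.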
# [10] = TOX21_PR_LUC_Followup_Agonist_viability: Viability Assessment in the Tox21 HEK293 Progesterone Receptor (PR) Agonism Luciferase Follow-Up Assay (AID 2283941);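 note: loss of signal means cytotoxicity so actives lower viability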
# How it was run: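 Cytotoxicity counter-screen: ATP content by CellTiter-Glo luminescence, loss of signal = reduced viability. HEK293-PR-A-luc, 3,000 cells/well, compound exposure 16 h, 37C.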
structure (smiles),measurement,setting,value
O=c1[nH][nH]c2ccccc12,outcome,[1],inactive
same,outcome,[2],inactive
CCN(CC)CCOC(=O)C(c1ccccc1)C1CCCCC1 (stereo not drawn),outcome,[1],inactive
same,outcome,[3],inactive
same,outcome,[2],inactive
O=C(NCCCN1CCOCC1)c1ccc(Cl)cc1,outcome,[1],inactive
same,outcome,[2],inactive
O=[N+]([O-])c1cc([N+](=O)[O-])c2ccc(S(=O)(=O)O)cc2c1O,outcome,[4],inactive
N[C@@H](CS)C(=O)O,outcome,[1],inactive
same,outcome,[3],inactive
same,outcome,[2],inactive
CCCOC(C)=O,outcome,[4],inactive
same,outcome,[5],inactive
same,outcome,[6],inactive
same,outcome,[7],inactive
same,outcome,[3],inactive
CCCCNC(=O)NCCCC,outcome,[4],inactive
same,outcome,[5],inactive
same,outcome,[6],inactive
same,outcome,[7],inactive
same,outcome,[3],inactive
same,outcome,[2],inactive
c1cnc2cc3c(cc2n1)C1CNCC3C1,outcome,[1],inactive
same,outcome,[2],inactive
O=C(/C=C/c1ccc(O)c(O)c1)O[C@@H](C(=O)O)[C@@H](OC(=O)/C=C/c1ccc(O)c(O)c1)C(=O)O,outcome,[4],inactive
same,outcome,[5],inactive
same,outcome,[6],inactive
same,outcome,[7],inactive
same,outcome,[3],inactive
same,outcome,[2],inactive
CC(C)CC(=O)N[C@H](C(=O)N[C@H](C(=O)N[C@@H](CC(C)C)[C@@H](O)CC(=O)N[C@@H](C)C(=O)N[C@@H](CC(C)C)[C@@H](O)CC(=O)O)C(C)C)C(C)C (Isovaleryl-VV[Sta]A[Sta]-OH),outcome,[1],inactive
same,outcome,[3],inactive
same,outcome,[2],inactive
Cc1cccc(C)c1NC(=O)CN1CCCCCC1,outcome,[1],inactive
same,outcome,[3],inactive
same,outcome,[2],inactive
CN(C)C(=O)Oc1ccc[n+](C)c1,outcome,[4],inactive
same,outcome,[5],inactive
same,outcome,[6],inactive
same,outcome,[7],inactive
same,outcome,[3],inactive
same,outcome,[2],inactive
CC1(c2ccccc2)OC(C(=O)O)=CC1=O (stereo not drawn),outcome,[1],inactive
same,outcome,[2],inactive
C[C@](N)(Cc1ccc(O)cc1)C(=O)O,outcome,[4],inactive
same,outcome,[5],inactive
same,outcome,[6],inactive
same,outcome,[7],inactive
same,outcome,[3],inactive
CC(C)(CCC(=O)O)C(=O)O,outcome,[1],inactive
same,outcome,[2],inactive
NC(=O)C1(N2CCCCC2)CCN(CCCC(=O)c2ccc(F)cc2)CC1,AC50,[4],36.2 µM (active)
same,outcome,[5],inactive
same,outcome,[6],inactive
same,outcome,[7],inactive
NCc1ccc(S(N)(=O)=O)cc1,outcome,[4],inactive
same,outcome,[5],inactive
same,outcome,[6],inactive
same,outcome,[7],inactive
same,outcome,[3],inactive
CO/N=C(\C(=O)N[C@@H]1C(=O)N2C(C(=O)O)=C(C[N+]3(C)CCCC3)CS[C@H]12)c1csc(N)n1,outcome,[1],inactive
same,outcome,[2],inactive
Cc1ccc(Cl)cc1Cl,outcome,[4],inactive
same,outcome,[5],inactive
CC1(C)OC[C@@H](COC(=O)CCc2ccc(OC[C@@H](O)CNCCNC(=O)N3CCOCC3)cc2)O1,outcome,[4],inactive
same,outcome,[5],inactive
same,outcome,[6],inactive
same,outcome,[7],inactive
same,outcome,[3],inactive
same,outcome,[2],inactive
CN1CC[C@H](c2c(O)cc(O)c3c(=O)cc(-c4ccccc4Cl)oc23)[C@H](O)C1,outcome,[1],inactive
same,outcome,[2],inactive
same,AC50,PGR (gene 5241),0.206 µM (active)
same,outcome,[8],inactive
same,outcome,[9],inactive
same,outcome,[10],inactive
CC(C)(C)CC(C)(C)c1ccc(Nc2ccc(C(C)(C)CC(C)(C)C)cc2)cc1,outcome,[4],inactive
CC(=O)OCC(C)C,outcome,[4],inactive
same,outcome,[5],inactive
Cc1cc(O)c(Cl)cc1C,outcome,[4],inactive
same,outcome,[5],inactive
same,outcome,[6],inactive
same,outcome,[7],inactive
same,outcome,[3],inactive
C[C@@H](O)[C@H]1C(=O)N2C(C(=O)O)=C([C@H]3CCCO3)S[C@H]12,outcome,[1],inactive
same,outcome,[3],inactive
same,outcome,[2],inactive
CC1(C)CC(O)CC(C)(C)N1,outcome,[1],inactive
same,outcome,[2],inactive
CN1CCC(=C2c3ccccc3CC(=O)c3sccc32)CC1,outcome,[1],inactive
same,outcome,[2],inactive
Cc1nc2ccc(Cl)cc2[nH]1,outcome,[1],inactive
same,outcome,[2],inactive
CCOC(=O)C(Br)c1ccccc1 (stereo not drawn),outcome,[1],inactive
same,outcome,[2],inactive
COc1cc(C[C@@H]2NCCc3cc(O)c(O)cc32)cc(OC)c1OC,outcome,[4],inactive
same,outcome,[5],inactive
same,outcome,[3],inactive
same,outcome,[2],inactive
Cc1cc([N+](=O)[O-])ccc1N,outcome,[4],inactive
same,outcome,[5],inactive
same,outcome,[6],inactive
same,outcome,[7],inactive
same,outcome,[2],inactive
CN(C)CCCNCCCN,outcome,[4],inactive
same,outcome,[5],inactive
same,outcome,[7],inactive
same,outcome,[3],inactive
same,outcome,[2],inactive
BrC(Br)C(Br)Br,outcome,[4],inactive
same,outcome,[5],inactive
same,outcome,[7],inactive
same,outcome,[3],inactive
N[C@H]1CN(c2c(F)cc3c(=O)c(C(=O)O)cn(C4C[C@H]4F)c3c2Cl)CC12CC2 (stereo partly drawn),outcome,[4],inactive
same,outcome,[5],inactive
same,outcome,[6],inactive
same,outcome,[3],inactive
same,outcome,[2],inactive
O=C(Cn1c(=O)sc2ccc(Cl)cc21)N1CCN(CCO)CC1,outcome,[4],inactive
same,outcome,[5],inactive
same,outcome,[6],inactive
same,outcome,[3],inactive
same,outcome,[2],inactive
O=C(O)c1ccc(NC(=O)[C@H](Cc2ccc(O)cc2)NC(=O)c2ccccc2)cc1,outcome,[4],inactive
same,outcome,[5],inactive
same,outcome,[6],inactive
same,outcome,[3],inactive
same,outcome,[2],inactive
